Reference: PubChem BioAssay AID1159554 (Broad Institute, 2015)
“And” between values parts separate entries of the source, which are not always exact repeats. Equal entries are not always repeated. The whole screen tested about 94,000 compounds, of which about 2,100 (2.2%) were called active. The sample holds actives, similar compounds and a random draw of the others, so the mix is not that of the screen. Values without a mark were called inactive. Cut-off read from the data, not from the text of the source: active = activity change below about -80%; inconclusive = no clear call, values can overlap the other calls; inactive = above that.

Experiment: Dd2 malaria parasite growth inhibition – SYBR Green fluorescence, single dose replicates, primary screen (AID 1159554)
Conditions: P. falciparum Dd2 growth, 72 h, at 10 µM, active compounds read low
With `COc1ccc2c3c([nH]c2c1)[C@H](CO)N(Cc1ccccc1)CC31CCN(C(=O)c2ccccn2)CC1` the activity change was -83.5% (active).
In the case of `C[C@H](CO)N1C[C@H](C)[C@H](CN(C)S(C)(=O)=O)Oc2ncc(C3=CCCC3)cc2C1=O`, the activity change is reported as 25.5%.
With `COc1ccc2c3c(n(C)c2c1)[C@H](CO)N(Cc1ccccc1F)CC31CN(C(=O)C2CCC2)C1` the activity change was -14.5%.
In the case of `CCCNC(=O)[C@@H]1[C@@H](CO)[C@@H]2Cn3c(ccc(-c4ccccc4F)c3=O)[C@H]1N2CC1CC1`, the activity change is reported as 4.78%.
`CCC(=O)N(C)C[C@H]1Oc2cc(-c3cccc(C#N)c3)ccc2S(=O)(=O)N([C@@H](C)CO)C[C@@H]1C` gave an activity change of 7.55%.
With `C[C@H]1CCCCO[C@@H](CN(C)C(=O)Nc2cccc3ccccc23)[C@@H](C)CN([C@@H](C)CO)C(=O)c2cc(NS(=O)(=O)c3ccc(Cl)cc3)ccc2O1` the activity change was -44.1%.
Molecule `C[C@@H]1CCCCO[C@@H](CN(C)S(=O)(=O)c2cn(C)cn2)[C@H](C)CN([C@H](C)CO)C(=O)c2cc(NS(=O)(=O)c3ccc(Cl)cc3)ccc2O1` has an activity change of -31.8%.
For `CC(C)NC(=O)N(C)C[C@@H]1OCCCC[C@@H](C)Oc2ccc(NC(=O)Cc3ccccc3)cc2C(=O)N([C@H](C)CO)C[C@H]1C`, the activity change was -13.3%.
In the case of `COc1ccc2c3c([nH]c2c1)[C@@H](CO)N(Cc1ccccc1)CC31CCN(Cc2cncnc2)CC1`, the activity change is reported as -91.1% (active).
`CO[C@H]1CN(C)C(=O)c2cc(NC(=O)C3CC3)ccc2OC[C@H](C)N(CC2CCCC2)C[C@@H]1C` showed an activity change of -38.7%.
In the case of `COc1ccc(S(=O)(=O)N2CCCCN3[C@@H](CO)[C@@H](c4ccc(C#CCC(C)C)cc4)[C@@H]3C2)cc1`, the activity change is reported as -87.6% (active).
In the case of `CCCNC(=O)[C@@H]1[C@@H](CO)[C@@H]2Cn3c(ccc(-c4cccc(OC)c4)c3=O)[C@H]1N2C(=O)NCCC`, the activity change is reported as 8.98%.
`Cc1ccccc1S(=O)(=O)N1CC(=O)N2[C@H](CO)[C@H](c3ccc(C#CCN(C)C)cc3)[C@H]2C1` showed an activity change of -1.17%.
`COc1ccc(NC(=O)N(C)C[C@H]2Oc3cc(C#CCN(C)C)ccc3S(=O)(=O)N([C@@H](C)CO)C[C@@H]2C)cc1` gave an activity change of 7.25%.
`COc1ccc(-c2ccc3c(c2)O[C@H](CN(C)Cc2ccccc2C(=O)O)[C@H](C)CN([C@@H](C)CO)S3(=O)=O)cc1` gave an activity change of -14.1%.
For `COc1ccc2c3c([nH]c2c1)[C@@H](CO)N(Cc1ccccc1F)CC31CN(C(=O)C2CC2)C1`, the activity change was -48%.
In the case of `O=S(=O)(NC[C@H]1[C@@H](c2ccccc2)[C@@H](CO)N1CC1CC1)c1ccccc1`, the activity change is reported as 10.7%.
`CNC[C@@H]1OCCCC[C@H](C)Oc2ccc(NC(=O)Nc3ccccc3)cc2C(=O)N([C@H](C)CO)C[C@H]1C` showed an activity change of 31%.
`COc1cccc(C#Cc2cnc3c(c2)C(=O)N([C@@H](C)CO)C[C@H](C)[C@@H](CN(C)C(C)=O)O3)c1` showed an activity change of -15.1%.
`CCCNC(=O)C[C@@H]1CC[C@H]2[C@@H](COc3ccc(NC(=O)C4CCCC4)cc3C(=O)N2C)O1` showed an activity change of 5.93%.
Work on `C[C@H](CO)N1C[C@H](C)[C@H](CN(C)Cc2ccc(C(=O)Nc3ccccc3N)cc2)Oc2ccc(NS(C)(=O)=O)cc2C1=O` yielded an activity change of -28.4%.
With `CNC(=O)C[C@H]1CC[C@H]2[C@H](COc3ccc(NC(=O)c4cccc(F)c4)cc3C(=O)N2C)O1` the activity change was 1.45% and 0.97%.
Molecule `C[C@H]1CN([C@@H](C)CO)C(=O)Cc2cc(NS(=O)(=O)c3ccccc3)ccc2O[C@H]1CN(C)Cc1ccc(C(=O)Nc2ccccc2N)cc1` has an activity change of -77.2%.
Molecule `CC(C)NC(=O)Nc1ccc2c(c1)C(=O)N([C@H](C)CO)C[C@H](C)[C@@H](CN(C)CC1CCCCC1)OCCCC[C@@H](C)O2` has an activity change of -13.3%.
In the case of `CCCN1C[C@@H](C)[C@@H](OC)CN(C)C(=O)c2ccc(NC(=O)c3ccc(F)cc3)cc2OC[C@@H]1C`, the activity change is reported as -14.3%.
In the case of `Cc1noc(C)c1NC(=O)Nc1ccc2c(c1)CC(=O)N([C@H](C)CO)C[C@@H](C)[C@@H](CN(C)Cc1ccncc1)O2`, the activity change is reported as 3.85%.
For `CCC(=O)N1C[C@H](C)[C@H](OC)CN(C)C(=O)c2ccc(NC(=O)Nc3cccc(F)c3)cc2OC[C@@H]1C`, the activity change was -41.8%.
With `Cc1ccc(S(=O)(=O)Nc2ccc3c(c2)CC(=O)N([C@@H](C)CO)C[C@H](C)[C@H](CN(C)Cc2ccc(C(=O)Nc4ccccc4N)cc2)O3)cc1` the activity change was -86.6% (active).
In the case of `C[C@@H]1CN([C@H](C)CO)S(=O)(=O)c2ccc(C#Cc3ccncc3)cc2O[C@@H]1CN(C)S(=O)(=O)c1ccc(F)cc1`, the activity change is reported as -83% (active).
In the case of `C[C@H]1CN([C@@H](C)CO)C(=O)c2cc(/C=C/c3ccccc3)cnc2O[C@@H]1CN(C)C(=O)NC1CCCCC1`, the activity change is reported as -82.8% (active).
Work on `CC(C)C#Cc1ccc([C@H]2[C@@H](CO)N3C(=O)CN(C(=O)Cc4ccccc4)C[C@H]23)cc1` yielded an activity change of -68.7%.
In the case of `C[C@H](CO)N1C[C@H](C)[C@H](CN(C)Cc2ccc(C(=O)Nc3ccccc3N)cc2)Oc2c(NC(=O)Nc3ccccc3)cccc2C1=O`, the activity change is reported as -80.2% (active).
For `CO[C@H]1CN(C)C(=O)c2cc(NS(=O)(=O)c3ccccc3)ccc2OC[C@@H](C)N(Cc2nccs2)C[C@@H]1C`, the activity change was -8.31%.
Work on `Cc1ccc(S(=O)(=O)N2C[C@@H](O)COC[C@@H]3O[C@H](CC(=O)NCCCN(C)C)CC[C@H]32)cc1` yielded an activity change of -1.46%.
`COc1ccc2c3c([nH]c2c1)[C@H](CO)N(C(=O)C1CCC1)CC31CCN(Cc2cccc(F)c2)CC1` gave an activity change of -43.8%.
`CN(C)CC(=O)N[C@@H]1CC[C@H](CC(=O)O)O[C@H]1CO` gave an activity change of 14.9%.
In the case of `COc1ccc(NC(=O)Nc2cccc3c2O[C@H](CN(C)C(=O)Nc2ccc(F)cc2)[C@@H](C)CN([C@@H](C)CO)C3=O)cc1`, the activity change is reported as -19.9%.
`COc1ccc2c3c(n(C)c2c1)[C@H](CO)N(Cc1cccnc1)CC31CCN(Cc2cccnc2)CC1` showed an activity change of -77.6%.
`CO[C@H]1CN(C)C(=O)c2cc(NC(=O)c3cnccn3)ccc2OC[C@H](C)N(C(=O)C2CC2)C[C@H]1C` gave an activity change of -22.3%.
With `CNC[C@H]1OCCCC[C@H](C)Oc2ccc(NC(=O)Nc3ccc(C(F)(F)F)cc3)cc2C(=O)N([C@H](C)CO)C[C@@H]1C` the activity change was -14.8%.
In the case of `COc1ccc(C#Cc2ccc3c(c2)O[C@@H](CN(C)C(=O)Nc2cccc(OC)c2)[C@H](C)CN([C@H](C)CO)S3(=O)=O)cc1`, the activity change is reported as -89.8% (active).
With `C[C@@H]1CN([C@@H](C)CO)S(=O)(=O)c2ccc(C#Cc3ccccc3)cc2O[C@@H]1CN(C)C(=O)C1CC1` the activity change was -82.5% (active).
With `C[C@@H]1CCCCO[C@H](CN(C)C(=O)NC2CCCCC2)[C@H](C)CN([C@H](C)CO)C(=O)c2cc(NC(=O)Nc3ccc(F)cc3)ccc2O1` the activity change was -85.2% (active).
Molecule `C[C@@H]1CN([C@@H](C)CO)S(=O)(=O)c2ccc(C#Cc3ccc(F)cc3)cc2O[C@H]1CN(C)S(C)(=O)=O` has an activity change of -67.9%.
For `COc1cccc(C#Cc2cnc3c(c2)C(=O)N([C@H](C)CO)C[C@@H](C)[C@@H](CN(C)C(=O)C2CCC2)O3)c1`, the activity change was -84.4% (active).
For `O=C(Nc1ccccc1)N[C@@H]1CC[C@H](CCn2cc(-c3ccccc3F)nn2)O[C@@H]1CO`, the activity change was -68%.
Work on `C[C@H]1CN([C@@H](C)CO)C(=O)c2ccccc2-c2ccccc2CO[C@H]1CN(C)C(=O)Nc1ccc(-c2ccccc2)cc1` yielded an activity change of -74.8%.
Molecule `C[C@H](CO)N1C[C@H](C)[C@@H](CN(C)Cc2ccc3c(c2)OCO3)OCCCC[C@H](C)Oc2ccc(NC(=O)Nc3ccc(C(F)(F)F)cc3)cc2C1=O` has an activity change of -41.8%.
`COCC(=O)Nc1ccc2c(c1)C(=O)N(C)C[C@@H](OC)[C@@H](C)CN(C(=O)Cc1ccccn1)[C@@H](C)CO2` gave an activity change of -33.6%.
`COc1ccc2c3c([nH]c2c1)[C@H](CO)N(C(=O)Nc1ccc(F)cc1)CC31CCN(C(=O)Nc2c(C)noc2C)CC1` showed an activity change of -35.3%.
Molecule `CCS(=O)(=O)N1CC2(C1)CN(S(=O)(=O)c1ccccc1)[C@H](CO)c1c2c2ccc(OC)cc2n1C` has an activity change of -29.8%.
Molecule `O=C1CN(Cc2ccc(F)cc2)C[C@H]2[C@@H](c3ccc(Br)cc3)[C@H](CO)N12` has an activity change of -35.6%.
With `C[C@H]1CN([C@@H](C)CO)C(=O)c2cccc(NC(=O)Nc3ccccc3)c2O[C@H]1CN(C)Cc1ccc(Oc2ccccc2)cc1` the activity change was -12%.
In the case of `CCCC(=O)N1CCC2(CC1)CN(C(=O)C1CCCCC1)[C@@H](CO)c1[nH]c3cc(OC)ccc3c12`, the activity change is reported as -78%.
For `CCCC(=O)Nc1ccc2c(c1)OC[C@@H](C)N(Cc1ccccc1F)C[C@@H](C)[C@H](OC)CN(C)C2=O`, the activity change was -88.8% (active).
For `C[C@@H]1CCCCO[C@H](CN(C)C(=O)Nc2cccc3ccccc23)[C@@H](C)CN([C@@H](C)CO)C(=O)c2cc(NC(=O)Nc3ccc(F)cc3)ccc2O1`, the activity change was -88.2% (active).
`C[C@@H]1CN([C@@H](C)CO)C(=O)c2c(c3ccccc3n2C)-c2ccccc2CO[C@@H]1CN(C)S(=O)(=O)c1ccc(F)cc1` gave an activity change of -60.8%.
Work on `C[C@@H]1CN([C@@H](C)CO)S(=O)(=O)c2ccc(/C=C/c3ccccc3)cc2O[C@H]1CN(C)Cc1ccccc1` yielded an activity change of -58.4%.
In the case of `COc1ccc(NC(=O)Nc2ccc3c(c2)C(=O)N([C@H](C)CO)C[C@@H](C)[C@H](CN(C)C(=O)Nc2ccc(C(F)(F)F)cc2)OCCCC[C@@H](C)O3)cc1`, the activity change is reported as -69%.
Work on `CCNC(=O)C[C@@H]1CC[C@H]2[C@@H](COc3ccc(NC(=O)Cc4cccs4)cc3C(=O)N2C)O1` yielded an activity change of 3.93%.
`C[C@@H]1CN([C@@H](C)CO)C(=O)c2cccc(NC(=O)c3cnccn3)c2O[C@H]1CN(C)Cc1ccc(C(=O)O)cc1` showed an activity change of -5.79%.
Molecule `COc1ccc(-c2cnc3c(c2)C(=O)N([C@@H](C)CO)C[C@H](C)[C@@H](CN(C)C(=O)C2CC2)O3)cc1` has an activity change of 13.9%.
Work on `O=C(C[C@H]1CC[C@H]2NC[C@@H](O)COC[C@@H]2O1)NCCN1CCCC1` yielded an activity change of 9.89%.
